The results in this text go back to PubChem BioAssay (NCATS).

The structures appear in SMILES notation. Inconclusive results are not listed. Where a call stands in place of a potency, no number is given. Active and inactive are the calls of the source. Calls follow the shape of the dose curve; as a rule, active = well fitted inhibition curve with a large enough effect; inconclusive = small, poorly fitted or top-dose-only effect; inactive = flat fitted curve, though single readings scatter.

The test concerns Zika virus NS2B-NS3 protease. Description: Primary screen GU AMC qHTS for Zika virus inhibitors (AID 1347154). Also: nearly all actives have a fitted effect of over 70% in size. Conditions: Zika NS2B-NS3 unlinked protease, AMC fluorogenic substrate; series mostly up to 54.1 µM. In a few lines:
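Unlinked Zika NS2B hydrophilic domain–NS3 protease complex at 25 nM in 10 mM Tris-HCl pH 8.0, 0.01% Tween 20, with an AMC peptide substrate. Fluorescence change (340/450 nm) over 15 min at room temperature, normalized to controls, fitted to 4-parameter Hill.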
A general note: In qHTS, concentration-response curves come from the screen itself.
For `CCOCCOC(C)=O`, the Potency entry is “inactive”.
With `c1ccc(CCCN2CCN(CCOC(c3ccccc3)c3ccccc3)CC2)cc1` the entry was “inactive”; with `CC(=CCCC1=CCC(C2=CC(=O)OC2O)OC1O)CCC1=C(C)CCCC1(C)C` (centres undefined), “inactive”.
`C[C@H]([C@H](O)CCC(C)(C)O)[C@H]1CC[C@@]2(O)C3=CC(=O)[C@@H]4C[C@@H](O)[C@@H](O)C[C@]4(C)[C@@H]3CC[C@]12C`: the Potency entry was “inactive”.
Regarding `CC(C)(C)NC[C@H](O)c1ccc(O)cc1Cl`, the Potency result is “inactive”.
On to `O=C(N[C@@H](COc1ccc2[nH]c(=O)[nH]c2c1)c1ccccc1)c1cccn(Cc2ccc(F)c(F)c2)c1=O`, for which the Potency entry was “inactive”.
Consider `CCO/N=C(\CC)C1=C(O)CC(c2c(C)cc(C)cc2C)CC1=O` (centres undefined), for which the Potency entry is “inactive”.
Consider `C1CCC(NC2CCCCC2)CC1`, for which the Potency entry is “inactive”.
As for `CC(O)=C(C#N)C(=O)Nc1cc(Br)ccc1Br`, the Potency result is “inactive”.
Consider `CC(N[C@H]1C[C@H]1c1ccccc1)c1ccc2c(c1)OCCO2` (some centres undefined), for which the Potency result was “inactive”.
The same measure for `Oc1ccc2c3c1O[C@H]1[C@@H](O)C=C[C@H]4[C@@H](C2)NCC[C@@]341`: “inactive”; for `Cc1cc(O)ccc1Cl`: “inactive”.
As to `Nc1ccc(Cl)cc1N`, the Potency result is “inactive”.
The same measure for `O=C(O)C(Cl)Cl`: “inactive”; for `CC(C)[C@H]1C(=O)N[C@H](CO)Cc2c[nH]c3cccc(c23)N1C`: “inactive”.
For the molecule `CCOC(=O)c1cncn1[C@H](C)c1ccccc1`, the Potency result was “inactive”.
For the molecule `CC[N+]1(CCOC(=O)C(O)(c2ccccc2)c2ccccc2)CCCCC1`, the Potency result was “inactive”.
For the molecule `O=C(O)CNC(=O)c1c(O)c2ccccc2n(Cc2ccccc2)c1=O`, the Potency result is “inactive”.
Take `CC(C)(C)[C@]1(O)C[C@@H]2OC(=O)C[C@@]23C(=O)O[C@@H]2OC(=O)[C@H](O)C213` (some centres undefined): the Potency entry was “inactive”.
With `CCOP(=O)(NC(C)C)Oc1ccc(SC)c(C)c1` (centres undefined) the entry was “inactive”.
In the case of `CC(Cc1ccc(O)cc1)NCC(O)c1cc(O)cc(O)c1` (centres undefined), the Potency result is “inactive”.
With `CCCC[N+]1(C)[C@H]2CC(OC(=O)[C@H](CO)c3ccccc3)C[C@H]1[C@H]1O[C@H]12` (some centres undefined) the entry was “inactive”.
The same measure for `CC(C)NCC(O)c1ccc([N+](=O)[O-])cc1` (centres undefined): “inactive”.
The same measure for `CCOC(=O)c1c(C(C#N)=CN)c2ccc(Cl)c(Cl)c2n1C`: “inactive”; for `C[C@]12CC[C@H](O)CC1=CC[C@H]1[C@H]3CCC(=O)[C@@]3(C)CC[C@@H]12`: “inactive”; for `Fc1cc(Br)ccc1CBr`: “inactive”.
As for `O=S(=O)(CC1CS1)c1ccc(Oc2ccccc2)cc1` (centres undefined), the Potency entry was “inactive”.
For the molecule `C[C@]12CC[C@@H]3[C@@H](CCC4=CC(=O)CC[C@@H]43)[C@@H]1CC[C@@H]2OC(=O)CCc1ccccc1`, the Potency entry was “inactive”.
Consider `CCOP(=O)(OCC)C(C)NC(=O)N(CCCl)N=O` (centres undefined), for which the Potency result is “inactive”.
Regarding `Nc1ccc(Sc2ccc(N)cc2)cc1`, the Potency result was “inactive”.
As for `CC1(C)CC/C(=C/c2ccc(Cl)cc2)C1(O)Cn1cncn1` (centres undefined), the Potency entry is “inactive”.
`CCCCC(CC)COC(=O)c1ccccc1C(=O)OCC(CC)CCCC` (centres undefined): the Potency result is “inactive”.
`CC(=O)Nc1ccc(OC[C@](C)(O)C(=O)Nc2ccc([N+](=O)[O-])c(C(F)(F)F)c2)cc1`: the Potency entry was “inactive”.
The same measure for `CCNC(=O)CC1N=C(c2ccc(Cl)cc2)c2cc(OC)ccc2-n2c(C)nnc21` (centres undefined): “inactive”.
